The list is not random: actives were taken first. Their share in the collection is about 11%.
HPGD block: qHTS Assay for Inhibitors of HPGD (15-Hydroxyprostaglandin Dehydrogenase); Potency, µM, for inactives: top-dose activity change, negative = inhibition, actives largely listed as inhibitors; AID 894, 2007; purified HPGD, NADH fluorescence kinetic, PGE2 substrate; 150,000 tested, 4.3% active; 15-hydroxyprostaglandin dehydrogenase [NAD(+)] (Homo sapiens), P15428; note: potency is the fitted concentration of half-maximal effect
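20 nM HPGD preincubated 15 min at room temperature with compound in 50 mM Tris-HCl pH 8, 0.01% Tween 20. Started with 1 mM NAD+ and 30 uM prostaglandin E2; NADH fluorescence (360/450 nm) read 5 times over 30-s intervals, last minus first.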
PNC assembly inh: High Content Assay for Compounds that inhibit the Assembly of the Perinucleolar Compartment; 140,000 tested, 3.1% active; AID 2417, 2010; PC3M PTB-GFP, PNC prevalence imaging, 16 h; stronger effect = lower value; activity change (PNC), negative = inhibition, % at 10 µM;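 active = readout at or below -70, meaning at least 70% loss of cells showing the perinucleolar compartment, a nuclear body marking cancer cells; inconclusive = readout between -30 and a set limit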;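 note: plate controls were DMSO wells for no effect and camptothecin positive control wells for full effect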
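PC3M cells stably expressing PTB-GFP, 750–1000 cells/well, treated 16 h at 37 °C with compound (23 nl of library stock), in duplicate. After paraformaldehyde fixation and Hoechst stain, imaged at 20x; PNC prevalence scored by image analysis.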
IMPase inh: qHTS Assay for Identifying the Cell-Membrane Permeable IMPase Inhibitors | Inositol monophosphatase 1 (Rattus norvegicus), P97697 | CHO-M1 cells, IP1 accumulation, HTRF TR-FRET ratio | inhibition (IP1 accumulation), % at 46.1 µM | 120,000 tested, under 10 active; active = well fitted curve in the direction sought with a large enough effect in the signal ratio, not every such curve was filed as active; inconclusive = small, poorly fitted or top-dose-only effect, or a change in a side signal; inactive = no such curve, though single readings can be large or run the other way; the % refers to the signal ratio;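 note: cells stimulated with carbachol in lithium chloride buffer; plate controls were DMSO basal wells for no effect and reference inhibitor wells for full effect; higher means more IMPase inhibition seen as more IP1 and lower FRET ratio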
Target sequence (P97697 whole entry, looked up): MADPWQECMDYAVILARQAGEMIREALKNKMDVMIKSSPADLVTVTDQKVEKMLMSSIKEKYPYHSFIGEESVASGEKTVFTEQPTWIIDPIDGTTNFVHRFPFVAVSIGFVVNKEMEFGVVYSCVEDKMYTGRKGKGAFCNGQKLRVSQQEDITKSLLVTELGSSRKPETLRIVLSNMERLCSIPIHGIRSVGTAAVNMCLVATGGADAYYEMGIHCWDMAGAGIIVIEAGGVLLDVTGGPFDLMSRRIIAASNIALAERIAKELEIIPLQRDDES
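The IP-One HTRF competitive assay in carbachol-stimulated CHO-M1 cells quantifies cellular IP1. Compounds spanned up to 46 uM final, and activity is expressed as AC50 from concentration-response fits of the ratio and donor data.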
NPSR antag: qHTS Assay for Antagonists of the Neuropeptide S Receptor: cAMP Signal Transduction; Q6W5P4; CHO-NPSR cells, cAMP TR-FRET, antagonist mode; Potency, µM (doses to about 38.3 µM), for the others: at the highest dose activity change, negative = inhibition, actives largely listed as inhibitors; 220,000 tested, 1% active; AID 1461, 2008; active = well fitted curve in the direction sought with a large enough effect; inconclusive = small, poorly fitted or top-dose-only effect, or another doubt; inactive = no such curve, though single readings can be large; an effect the other way counts as inactive or inconclusive; note: potency is the fitted concentration of half-maximal effect; nearly all actives have a fitted effect of over 50% in size
ALDH1A1 block: qHTS Assay for Inhibitors of Aldehyde Dehydrogenase 1 (ALDH1A1). Aldehyde dehydrogenase 1A1 (Homo sapiens), P00352. Purified ALDH1A1, NADH fluorescence, propionaldehyde substrate. Potency, µM (titrated, usually from 75.3 µM), for inactives: top-dose activity, negative = inhibition, hits mostly inhibitors. 220,000 tested, 7.3% active;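 note: potency is the fitted concentration of half-maximal effect; plate controls were no enzyme wells and a reference inhibitor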
Target sequence (P00352 whole entry, looked up): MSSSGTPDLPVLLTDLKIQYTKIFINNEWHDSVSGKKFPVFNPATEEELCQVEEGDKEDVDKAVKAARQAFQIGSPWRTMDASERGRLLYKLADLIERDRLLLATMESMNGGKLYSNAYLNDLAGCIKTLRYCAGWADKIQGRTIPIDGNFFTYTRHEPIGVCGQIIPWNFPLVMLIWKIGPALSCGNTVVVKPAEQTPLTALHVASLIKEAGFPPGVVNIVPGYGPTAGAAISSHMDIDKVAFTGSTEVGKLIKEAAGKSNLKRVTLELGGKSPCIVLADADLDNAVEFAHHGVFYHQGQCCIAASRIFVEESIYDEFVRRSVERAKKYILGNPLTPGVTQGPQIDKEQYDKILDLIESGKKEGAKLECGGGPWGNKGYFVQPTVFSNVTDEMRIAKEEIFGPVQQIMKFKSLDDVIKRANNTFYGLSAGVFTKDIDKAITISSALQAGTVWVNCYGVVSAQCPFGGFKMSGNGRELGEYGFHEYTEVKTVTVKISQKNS
IMPase Li inh: qHTS Assay for Identifying the Cell-Membrane Permeable IMPase Inhibitors: Potentiation with Lithium; AID 1457, 2008; Potency, µM (top dose mostly 59.4 µM), for the others: top-dose activity, negative = IMPase inhibition, most hits filed as inhibitors; CHO-M1 cells, IP1 TR-FRET (IP-One), carbachol + lithium; 210,000 tested, 0.35% active; active = well fitted curve in the direction sought with a large enough effect; inconclusive = small, poorly fitted or top-dose-only effect, or another doubt; inactive = no such curve, though single readings can be large; an effect the other way counts as inactive or inconclusive;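 note: IP1 builds up when IMPase is blocked and the TR-FRET signal falls; potency is the fitted concentration of half-maximal effect; plate controls were basal vehicle for no effect and high inhibitor control for full effect; nearly all actives have a fitted effect of over 50% in size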
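IP1 accumulation measured by competitive TR-FRET in lysed CHO-M1 cells after 30 min compound exposure at 37C, with a small lithium addition to potentiate weak responses. Hill-equation AC50 from ratio and donor-channel data.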
An asterisk follows results filed as active; ? = inconclusive; . = not tested or not shown; ! = not active in a repeat; [ ] = remark or other dose. Unless noted, calls come from the whole dose curve; as a rule, active = well fitted inhibition curve with a large enough effect (not every such curve was filed as active); inconclusive = small, poorly fitted or top-dose-only effect, or another doubt; inactive = no such curve, though single readings can be large or run the other way. Unless noted, % is set by controls: 0 for no effect and ±100 for the full control effect.

SMILES	HPGD block	PNC assembly inh	IMPase inh	NPSR antag	ALDH1A1 block	IMPase Li inh
O=C(CCc1ccc(O)c(O)c1)NNC(=S)Nc1ccc(Br)cc1Cl	.	.	.	13%	25µM*	8%
CC1C/C(=N/Nc2ccc([N+](=O)[O-])cc2[N+](=O)[O-])CC(C)(C)C1 (configuration not stated)	-6%	-28	2[0.0738 µM]	-10%[46.1 µM]	?	11%
C/C(N)=C(/C#N)C(=O)CSc1nc2scc(-c3ccccc3)c2c(=O)n1C	.	.	.	-24%	5.6µM*	15%
S=C(Nc1ccc(Br)cc1Cl)Nn1cnnc1	.	.	.	4%	7.9µM*	-4%
CCOC(=O)Nc1ccc(NS(=O)(=O)c2ccc(C)cc2)cc1	-12%	24	-1	-15%[46.1 µM]	?	33%[38.3 µM]
COc1ccc(NCc2c(O)ccc3ccccc23)cc1	-8%	.	.	.	1.6µM*	1%
Cc1ccc(C(C#N)c2ccc(C(=O)c3ccc(F)cc3)cc2)cc1 (configuration not stated)	-14%	41	5	10%[46.1 µM]	?	31%[38.3 µM]
C=CCC(=O)N1CCCC(CNC(=O)c2ccc(-c3ccccc3)cc2)C1 (configuration not stated)	.	.	.	8%	-2%	6%
COC(=O)c1ccc(NC(=O)c2cccc(OC)c2)cc1	28µM*	9	3	-22%[46.1 µM]	?	20%[38.3 µM]
CC(=O)Nc1ccc(OC(=O)CC2SC(=O)NC2=O)cc1 (configuration not stated)	-12%	22	0	0%[46.1 µM]	12%	10%[38.3 µM]
Nc1ccn(-c2ccccc2)c(=O)c1	1%	-8	3	-16%[46.1 µM]	-2%	-4%[38.3 µM]
Cc1ccc(S(=O)(=O)N/N=C\c2ccc(Cl)c([N+](=O)[O-])c2)cc1	-15%	-16	7	-7%[46.1 µM]	0.5µM*	16%
C=CCSSSCC=C	28µM*	.	.	.	13µM*	7%
CCCCS(=O)(=O)c1sc2nc(C)cc(C)c2c1N	2.8µM*	-26	2	-12%[46.1 µM]	-4%	0%[38.3 µM]
Nc1nc(N)nc(-c2ccccc2)n1	-11%	-26	12	-11%[46.1 µM]	4%	15%[38.3 µM]
O=C(Nc1cccc2ccccc12)OC1C=CS(=O)(=O)C1 (configuration not stated)	-11%	54	3	9%	3%	-1%
N#CCCn1c(Cl)nc2ccccc21	-7%	-86*	-1	0%[46.1 µM]	-5%	-7%[38.3 µM]
OC(CNCc1ccc(F)cc1)(c1ccccc1)c1ccc(F)cc1 (configuration not stated)	0%	-11	8	-18%[46.1 µM]	6%	3%[38.3 µM]
C/C=C/c1ccc(OCCCCOc2ccccc2C(C)=O)c(OC)c1	14µM*	29	.	-8%	?	11%
CCOC(=O)c1nnn(-c2nonc2N)c1C	-10%	-16	4	-1%[46.1 µM]	-16%	37%[38.3 µM]
COc1ccc(C2SCCN2C(=S)Nc2cccc(C(F)(F)F)c2)cc1 (configuration not stated)	-14%	-82*	9	-23%[46.1 µM]	-7%	17%
O=C(c1ccc(F)cc1)C1CCN(C(=O)N2CCOCC2)CC1	-10%	-15	3	1%[7.67 µM]	1%	-13%[38.3 µM]
COc1ccc(CCNC(=S)Nc2cccc3ccccc23)cc1	-8%	-2	.	-7%	22µM*	0%
Cc1ccc(S(=O)(=O)N(C(=O)c2ccco2)c2cc3sc(=O)oc3c3ccccc23)cc1	?	2	.	-10%	32µM*	3%
O=C1NCC2(CCN(CCc3ccccc3)CC2)O1	-16%	.	9[20.6 µM]	-2%[46.1 µM]	-1%	3%
SMILES	HPGD block	PNC assembly inh	IMPase inh	NPSR antag	ALDH1A1 block	IMPase Li inh
c1nc(N2CCCC2)c2[nH]cnc2n1	-17%	-7	-9	18%[46.1 µM]	-2%	-3%
CN(O)/C=C/C(=O)c1ccc(Br)cc1	.	.	.	-7%	13µM*	4%
CC1CCCN(C(=O)C2CCC(CNc3c(N4CCCCC4)c(=O)c3=O)CC2)C1 (configuration not stated)	.	.	.	5%	.	.
COc1cc2c(cc1NC(=O)c1cccc(F)c1)CCCC2	-12%	8	.	-18%	4%	7%
COC(=O)c1cc2ccsc2n1CC(=O)Nc1cc(Cl)ccc1OC	-13%	?	12	-10%[46.1 µM]	?	28%[38.3 µM]
Cc1cccc(C(=O)Nc2cccc(C(=O)N3CCOCC3)c2)c1	-11%	-108*	-12	-1%[46.1 µM]	-7%	8%[38.3 µM]
Cc1nn2c(N)c(C#N)cnc2c1-c1ccccc1	-4%	-82*	5	-17%[46.1 µM]	-2%	5%
CC(C)Sc1nnc(NC(=O)c2ccco2)s1	.	.	.	-4%	14µM*	-5%
Cc1ccc(S(=O)(=O)CCc2nnc(NC(=O)CCl)s2)cc1C	.	.	.	46%	1µM*	10%
CCN1C(=O)N(C)C2(c3ccccc3)N(C)C(=O)N(C)C12c1ccccc1 (configuration not stated)	2%	?	-3	-11%[46.1 µM]	12%	-1%
CC(O)CNCCOc1ccccc1OCc1ccccc1 (configuration not stated)	.	.	.	-15%	-9%	4%
COc1cccc(/C=N/NC(=O)CCc2n[nH]c(=O)[nH]c2=O)c1O	-29%	-13	-2	15%	10%	7%
O=C(CCCn1c(SCC(=O)NCC2CCCO2)nc2ccccc2c1=O)NCc1ccccc1 (configuration not stated)	-9%	27	-2	-5%[46.1 µM]	1%	18%[38.3 µM]
O=C(OCc1nnc(-c2ccccc2)o1)c1ccc2c(c1)OCO2	7.1µM*	-28	-8	-10%[46.1 µM]	-2%	5%[38.3 µM]
Cc1cccc(OCC(=O)N/N=C\c2cc3c(cc2[N+](=O)[O-])OCO3)c1C	-5%	50	2	?	7.9µM*	4%[38.3 µM]
COc1nc(C)ccc1-c1noc(-c2ccccn2)n1	22µM*	6	0	-3%[46.1 µM]	-6%	20%[38.3 µM]
COc1ccc(C(c2sc3nc(C)nn3c2O)N2CCc3ccccc3C2)cc1 (configuration not stated)	22µM*	21	3	-9%[46.1 µM]	?	19%[38.3 µM]
